TRHR PAM = allosteric enhancers of human TRH receptor; P34981; TRHR cells, fluo-8 calcium fluorescence, EC20 TRH enhancement; enhancement, % at 2 µM; 360,000 tested, 0.66% active; in the data active = enhancement above about 30%; also: 0% is about no effect
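Enhancer read-out: after compound pinning and an initial kinetic agonist-mode read, an EC20 of TRH (10 nM final) was injected and fluo-8 calcium signal (Ex 480/Em 530) followed at 1 s/cycle for 100 cycles in TRHR-expressing cells.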
TRHR ag = TRH receptor (human) agonism; P34981; TRHR cells, calcium flux fluo-8, FDSS agonist mode; activation, % at 2 µM; 360,000 tested, 0.18% active; in the data active = activation above about 30%; also: 0% is about no effect
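Fluo-8-loaded TRHR cells; 10 s baseline, compound added, kinetic Ca2+ fluorescence read 1/s, agonist mode.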
KCNH2 3.1 inh = KCNH2 3.1 (human) potassium channel inhibition; U2OS KCNH2 3.1, thallium flux FluxOr; active compounds read low; activity change, % (tested at about 1.8 µM); AID 720553; 340,000 tested, 0.95% active;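 active = maximum activity change below -70%; inconclusive = maximum activity change from -70% to -50%; inactive = maximum activity change above -50%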;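 also: thallium influx rate constant from kinetic fluorescence after stimulation buffer; % is scaled to controls: 0 for no effect and ±100 for the full control effect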
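Measured as rate of thallium-driven FluxOr signal in transduced U2OS cells carrying the 3.1 channel, read kinetically for 2 min upon stimulation; values are rate constants scaled to DMSO control wells.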
TRPML1 ag = human mucolipin-1 channel agonism. Q9GZU1. TRPML1-expressing cells, Ca2+ dye fluorescence, FDSS. activation, % (no concentration beside the values). 410,000 tested, 0.12% active. AID 624414; in the data active = activation above about 50%; inconclusive = mostly about 30% to 49%; also: 0% is about no effect
Target sequence (Q9GZU1 whole entry, looked up): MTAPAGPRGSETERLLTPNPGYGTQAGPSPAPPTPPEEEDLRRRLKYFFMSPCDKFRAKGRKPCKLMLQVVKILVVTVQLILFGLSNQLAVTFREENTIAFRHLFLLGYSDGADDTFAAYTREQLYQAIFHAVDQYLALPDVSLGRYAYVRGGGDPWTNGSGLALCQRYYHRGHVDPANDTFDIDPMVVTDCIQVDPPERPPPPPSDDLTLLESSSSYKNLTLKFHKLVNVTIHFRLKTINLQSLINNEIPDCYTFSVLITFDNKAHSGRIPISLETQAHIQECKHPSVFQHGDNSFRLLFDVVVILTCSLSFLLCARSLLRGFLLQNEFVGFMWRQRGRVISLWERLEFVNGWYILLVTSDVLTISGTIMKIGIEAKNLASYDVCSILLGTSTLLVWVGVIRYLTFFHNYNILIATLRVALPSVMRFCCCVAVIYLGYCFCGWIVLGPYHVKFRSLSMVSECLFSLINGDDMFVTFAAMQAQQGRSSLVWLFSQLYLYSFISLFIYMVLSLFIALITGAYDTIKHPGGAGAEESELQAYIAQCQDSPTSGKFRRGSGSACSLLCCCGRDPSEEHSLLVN
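TRPML1-DL cells, Tet-induced overnight (~16 h, 37 degrees C), loaded 45-90 min at room temperature with Ca8 no-wash calcium dye plus quencher. FDSS fluorescence: 10 s baseline, compound pin-transfer, 110 s agonist read, then EC80 54-4 (4uM final) and 110 s antagonist read.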
TRPML1 blocker = blocks the human TRPML1 channel; Q9GZU1; TRPML1-inducible cells, Ca2+ dye fluorescence, FDSS; active compounds read low; inhibition of EC80 agonist-evoked calcium signal; activity change, negative = inhibition, % (test concentration not listed); 390,000 tested, 0.02% active; AID 624415; in the data active = activity change below about -50%; inconclusive = between about -30% and that limit;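 also: stimulus is agonist 54-4 at its EC80 concentration; % is scaled to controls: 0 for no effect and ±100 for the full control effect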
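TRPML1-DL cells, Tet-induced overnight (~16 h, 37 °C) at 1,500 cells/well, were loaded with Ca8 no-wash dye plus quencher for 45-90 min at room temperature. Compounds were pinned during FDSS kinetic reading; agonist 54-4 at EC80 (4 uM final) then added.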
hERG WT inh = blocks the wildtype human KCNH2 potassium channel; activity change, % at 1.84 µM; U2OS, BacMam KCNH2, thallium flux FluxOr; active compounds read low; 340,000 tested, 0.37% active; AID 720551; Q12809;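 active = maximum activity change below -70%; inconclusive = maximum activity change between -70% and -50%; inactive = maximum activity change above -50%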; also: % is scaled to controls: 0 for no effect and ±100 for the full control effect
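U2OS cells transduced with wild-type KCNH2 virus are loaded with FluxOr dye for 45 min, and thallium flux is measured in kinetic reads before and after stimulation buffer. Rate constants are normalized to DMSO controls.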
Active calls of the source: *; ? = inconclusive; / = no result shown. Compounds with a hit are over-represented: about 1.7% of the library has one in this group of screens.

SMILES | TRHR PAM | TRHR ag | KCNH2 3.1 inh | TRPML1 ag | TRPML1 blocker | hERG WT inh
COc1ccc(NS(=O)(=O)c2ccc(N3CCCC3)c(NC(=S)Nc3cccc(C)c3C)c2)cc1 | -9 | 0 | 2 | 0 | -1 | 8
CC(C)C[C@H](NC(=O)c1nc[nH]c1C(=O)NCC(=O)OCc1ccccc1)C(=O)OCc1ccccc1 | -9 | 3 | -3 | 0 | 0 | -121*
OCC1(CCOc2ccccc2)CCN(C2Cc3ccccc3C2)CC1 | 1 | 0 | -77* | 1 | 5 | 15
Cc1cc(/C=C\c2ccccc2)nc2ccccc12 | -3 | -1 | -189* | 1 | 5 | -28
CN(C)S(=O)(=O)c1cccc(NC(=S)NCc2ccco2)c1 | 39* | 2 | -8 | 1 | 31 | -6
CNCC(O)CN(c1ccccc1)c1ccccc1 (centres undefined) | 1 | 19 | -81* | 0 | 2 | 5
Cc1ccc(SCC(=O)OCC(=O)N(C)CC(=O)Nc2ccc(F)cc2)cc1C | 35* | 0 | -9 | 0 | -4 | -25
COc1ccc2c(c1)CCc1c(C(=O)Nc3c(C)nn(Cc4ccc(Cl)cc4)c3C)noc1-2 | 20 | -1 | / | -1 | 12 | /
CCC1(CC)NC(=O)N(CC(=O)OCC(=O)c2ccccc2OC)C1=O | -3 | 1 | 11 | 0 | -4 | -2
O=C(NCCCO)C(=O)Nc1cc2c3c(c1)CCC(=O)N3CCC2 | 2 | 0 | -5 | 3 | 1 | -15
COc1cc(/C=C2/SC(=S)N(CC3CCCO3)C2=O)ccc1O (centres undefined) | 8 | 64* | 1 | ? | 3 | -10
CC1CN(C(=O)CCC(=O)Nc2cc(F)ccc2F)c2ccccc2S1 (centres undefined) | -6 | 0 | / | 2 | 12 | /
O=C(CCc1nnc2ccc(NCc3ccccc3Cl)nn12)NC1CCCC1 | -12 | 0 | 7 | 0 | -11 | -1
Cc1ccc(CN2CCCn3nc(C(=O)NCCc4ccc(Cl)cc4)cc3C2=O)cc1 | 1 | -2 | / | 1 | 9 | /
CC(=O)NC(Cc1ccc(Cl)cc1)C(=O)NCC(N)C(=O)c1ccccc1 (centres undefined) | / | / | / | 0 | / | /
CN(C)c1ccc(/C=C/c2cc[n+]([O-])cc2)cc1 | 2 | 61* | / | / | / | /
CC1CC(=Cc2ccc([N+](=O)[O-])cc2)C(=O)O1 (centres undefined) | / | / | 12 | 0 | 1 | 2
O=C(NCCN1CCOCC1)c1ccccc1N1C(=O)[C@@H]2Cc3c([nH]c4ccccc34)C(c3ccccc3)N2C1=O (some centres undefined) | -4 | 0 | 10 | / | / | 4
COc1ccc(Nc2c3c(nc4ccc(NC(=O)c5ccc(F)cc5)cc24)CCCC3)cc1OC | 42* | -1 | / | -1 | 1 | /
CN1CCc2c(sc(NC(=O)CSc3ccccc3)c2-c2nc3ccccc3s2)C1 | -19 | 115* | / | 59* | -12 | /
COc1cc(OC)cc(C(=O)NCC(=O)Nc2ccc(-c3ccccc3)cc2)c1 | 0 | 1 | -82* | 7 | -12 | 2
N#C/C(=C\c1cc(Br)c(O)c(Br)c1)c1nc2ccccc2c(=O)[nH]1 | 20 | 78* | / | 2 | 8 | /
Cc1ccc(C(=O)NCC(=O)NCC(=O)OCC(=O)c2ccc([N+](=O)[O-])cc2)cc1 | 2 | 0 | -6 | -1 | -3 | 10
O=C(O)c1ccc2c(=O)[nH]c(CCl)nc2c1 | 33* | 1 | 3 | -1 | -14 | -12
Nc1nc(CN2CCN(c3ccccn3)CC2)nc(Nc2ccc(Cl)cc2)n1 | -4 | -1 | -21 | 1 | -1 | -104*
SMILES | TRHR PAM | TRHR ag | KCNH2 3.1 inh | TRPML1 ag | TRPML1 blocker | hERG WT inh
Cc1ccccc1C(=O)c1cccn1CC(=O)NC(C)CCc1ccccc1 (centres undefined) | 0 | 0 | -1 | 3 | 15 | -13
CCOc1ccc(NC(=O)CSc2nnnn2C2CCCC2)cc1 | -6 | -2 | -199* | 0 | 86 | -142*
COc1cc(OC)c2c(-c3ccccc3)cc(=O)oc2c1C(CCN1CCCC1)c1ccc2c(c1)OCO2 (centres undefined) | 0 | 0 | 17 | 0 | -7 | -82*
CCCNC(=O)C(=O)NCC1CCCN1CC (centres undefined) | 27 | 0 | 9 | 1 | 4 | 38
COc1ccc(NC(=O)C2(C)Cc3c(-c4ccc5c(c4)OCO5)ccnc3O2)cn1 (centres undefined) | / | / | / | 0 | -4 | /
CCOc1cc(/C=C2\SC(=S)N(NS(=O)(=O)c3ccccc3)C2=O)ccc1O | 10 | 16 | 8 | 3 | 29 | -2
C=CCn1c(=O)c(C(=O)OCC)c(O)c2ccccc21 | 6 | 0 | -3 | 3 | 48 | 7
CCC(C(=O)N1CC2(C)CC1CC(C)(C)C2)N1C(=O)c2ccccc2C1=O (centres undefined) | -5 | 0 | -7 | 0 | -2 | -5
S=C1NC[C@H](Cc2ccccc2)N1CCCCC1CCCCC1 | 5 | 0 | 0 | -1 | 0 | 2
NC(N)=NCCC[C@H](NC(=O)OCc1ccccc1)C(=O)O | -5 | 0 | 5 | 0 | -8 | 10
CC(C)Cc1cc(CN2CCC(CO)(Cc3cccc(C(F)(F)F)c3)CC2)[nH]n1 | -6 | 0 | -83* | 0 | 0 | -105*
O=C(C[C@H]1C/C=C\CC[C@H](Cc2ccc(F)cc2)C(=O)OC[C@@H]2CCCN2C1=O)N[C@H](CO)Cc1ccccc1 | / | / | -3 | 0 | -11 | 2
CCCCOc1ccc(CN(CCO)CCO)cc1[N+](=O)[O-] | -2 | 2 | 10 | 1 | -7 | -3
Cc1ccc(NCc2nnc(SCc3ccc(C#N)cc3)n2Cc2ccco2)c(C)c1 | -5 | -2 | ? | 2 | 5 | -97*
CN(N)C(=S)NCc1ccccc1 | 8 | 1 | 8 | 0 | -3 | 11
Cc1ccsc1C(=O)NNC(=O)Nc1ccc(Cl)c(Cl)c1 | 39* | 0 | 14 | -1 | -5 | 3
NC(=O)c1c(NC(=O)c2ccccc2Cl)sc2c1CCC2 | 36* | 0 | 8 | 0 | -6 | -16
Cc1ccc(NC(=O)CN(C)C(=O)C2CC(=O)N(Cc3ccccc3)C2)cc1 (centres undefined) | -1 | -1 | -1 | 0 | -5 | 10
COc1ccc(C(=O)n2nc(-c3ccco3)nc2SC)cc1OC | -6 | 0 | -177* | 0 | 78 | -132*

Screening data deposited in PubChem by National Center for Advancing Translational Sciences (NCATS).
